In the library only some 4% were active in any assay of this set; here they are far more common.
CSC inhib = cancer stem cell inhibition; cancer stem cell-like cells viability, luminescence; inhibition, % at 7.5 µM; hit rate 1.1% among 300,000; AID 2717; in the data active means inhibition above about 75%; tested in HMLE shEcad cells
Beta apoptosis = beta cell apoptosis inhibition. INS-1E cytokine-induced death, ATP luminescence, 48 h; percent of positive-control rescue, neutral wells zero. protection from apoptosis, % (no concentration beside the values). hit rate 0.8% among 300,000. AID 435005;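 active means Every replicate reaches about 75%, or at least half do and their mean reaches it too, limit read from the data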;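 further: 0% = cytokine-treated negative control wells and 100% = positive control rescue; higher means more ATP so stronger rescue from cytokine killing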
PAX8 reporter = PAX8 transcriptional activity inhibition; RMG-I TPO-luciferase reporter, SteadyGlo, 24 h; hit rate 1.2% among 360,000; inhibition, % at 12.6 µM;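 active means mean replicate inhibition at least 60% with every replicate also reaching 60%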;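 further: luciferase light reporting Pax8 driven TPO promoter activity; plate controls were median of neutral control wells for no effect and mitoxantrone controls for full effect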
Shn3 inh set2 = inhibitors of Schnurri-3 3'UTR reporter in osteoblasts; Clone20 osteoblast Shn3 3'UTR firefly luciferase, 24 h; inhibition, % at 12.5 µM; hit rate 0.52% among 360,000; AID 588674;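 active means mean inhibition of at least 75% with every replicate also reaching 75%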;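 further: 0% = median of neutral control wells and 100% = pilot-screen positive control compound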
Mdm2-MdmX inh = inhibitors of human Mdm2/MdmX interaction | hit rate 3% among 330,000 | O15151+Q00987 | inhibition, % at 8 µM | SaOS-2 split-luciferase Mdm2/MdmX complementation, luminescence;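 active means inhibition of at least 50% at 8 µM in the primary screen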
Target sequence (O15151 whole entry, looked up): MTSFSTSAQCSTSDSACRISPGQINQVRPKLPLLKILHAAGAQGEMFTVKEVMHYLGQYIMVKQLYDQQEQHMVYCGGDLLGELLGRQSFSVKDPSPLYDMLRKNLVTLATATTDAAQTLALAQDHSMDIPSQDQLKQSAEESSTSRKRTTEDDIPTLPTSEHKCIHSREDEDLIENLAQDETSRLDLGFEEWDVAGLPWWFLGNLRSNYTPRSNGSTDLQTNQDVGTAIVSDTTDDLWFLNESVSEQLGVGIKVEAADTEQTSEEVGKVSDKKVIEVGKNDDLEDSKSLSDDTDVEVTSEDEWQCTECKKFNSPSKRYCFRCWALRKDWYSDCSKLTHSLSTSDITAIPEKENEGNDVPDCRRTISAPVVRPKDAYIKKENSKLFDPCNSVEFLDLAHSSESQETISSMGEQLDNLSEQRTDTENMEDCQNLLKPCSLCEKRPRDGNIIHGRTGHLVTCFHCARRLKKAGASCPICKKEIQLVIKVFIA
Target sequence (Q00987 whole entry, looked up): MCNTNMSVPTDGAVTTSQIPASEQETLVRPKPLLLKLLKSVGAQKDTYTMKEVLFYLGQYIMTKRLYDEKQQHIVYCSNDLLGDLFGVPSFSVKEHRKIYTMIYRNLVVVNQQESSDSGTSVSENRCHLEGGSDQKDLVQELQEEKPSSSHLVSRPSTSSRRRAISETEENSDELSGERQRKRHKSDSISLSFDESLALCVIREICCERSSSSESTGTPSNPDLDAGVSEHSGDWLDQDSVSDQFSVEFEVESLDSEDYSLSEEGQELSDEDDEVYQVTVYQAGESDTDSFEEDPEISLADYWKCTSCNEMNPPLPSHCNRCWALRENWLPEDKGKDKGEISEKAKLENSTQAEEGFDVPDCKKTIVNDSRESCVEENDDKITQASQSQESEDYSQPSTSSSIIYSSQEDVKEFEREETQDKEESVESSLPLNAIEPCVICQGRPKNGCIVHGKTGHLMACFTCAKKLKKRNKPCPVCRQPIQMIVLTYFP
Gli-Sufu block = Gli-Sufu pathway antagonism; inhibition, % at 5 µM; Sufu-KO-LIGHT fibroblasts, Gli luciferase reporter luminescence; hit rate 0.74% among 340,000; AID 588413;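 active means inhibition above about 55%, limit read from the data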;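 further: 0% = DMSO-treated cells and 100% = wells with medium but no cells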
Gli-Sufu confirm = Gli-SUFU antagonism confirmation, single concentration | hit rate 40% among 2,500 | shares compounds with Gli-Sufu block | inhibition, % at 5 µM | AID 602428 | Sufu-KO-LIGHT cells, Gli luciferase reporter, luminescence;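 active means mean inhibition at 5 µM reaching about 45%, limit read from the data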;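 further: plate controls were DMSO-treated cells for no effect and wells lacking cells for full effect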
SufuKO cytotox = counter-screen for Gli-SUFU antagonists: cytotoxicity; shares compounds with Gli-Sufu block; Sufu-KO-LIGHT cells cytotoxicity, ATP luminescence; cytotoxicity, % at 5 µM; hit rate 32% among 2,500; AID 651994;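 active means mean cytotoxicity at 5 µM above about 25%, limit read from the data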;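 further: cells exposed to compound overnight for roughly 16 to 18 hours; plate controls were DMSO wells with cells for no effect and medium without cells for full effect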
Wnt3a counter = inhibits Wnt3a reporter, counter-screen for Gli-SUFU antagonists. shares compounds with Gli-Sufu block. Wnt-LIGHT cells, Wnt3a-driven luciferase reporter, luminescence. inhibition, % at 6.25 µM. hit rate 20% among 2,500. AID 651995;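 active means mean inhibition above about 25%, limit read from the data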
Starred values were filed as active, the others as inactive.

Screening O=C(/C=C/NNC(=O)c1ccccc1)c1ccc([N+](=O)[O-])cc1 returned CSC inhib 20.2, Beta apoptosis 94.9*, PAX8 reporter -3.5, Shn3 inh set2 33.9, Mdm2-MdmX inh 41.5, Gli-Sufu block 73.3*, Gli-Sufu confirm 33.9, SufuKO cytotox 27.7* and Wnt3a counter 23.4.
`COCCN(Cc1cc2cc3c(cc2nc1Cl)OCO3)C(=O)Nc1ccc(OC)cc1` gave CSC inhib -8.5, Beta apoptosis 17.0, PAX8 reporter -12.4, Shn3 inh set2 74.8, Mdm2-MdmX inh 16.4, Gli-Sufu block 54.8, Gli-Sufu confirm 29.0, SufuKO cytotox -1.1 and Wnt3a counter -19.7.
C[C@@H]1CN([C@@H](C)CO)C(=O)c2cc(NC(=O)NC3CCCCC3)ccc2O[C@@H](C)CCCCO[C@H]1CN(C)C(=O)c1ccccc1 was read as PAX8 reporter -29.7.
`OC(c1ccccc1)C(Nc1ccccn1)c1ccccc1` (stereo not drawn) gave PAX8 reporter -7.0, Shn3 inh set2 19.0 and Gli-Sufu block 5.3.
`C[C@H](CO)N1C[C@H](C)[C@@H](CN(C)S(=O)(=O)c2ccc(Cl)cc2)OCCCC[C@H](C)Oc2ccc(NC(=O)c3ccncc3)cc2C1=O` gave PAX8 reporter -11.1.
Cc1cc(C)c(OCC(=O)Nc2ccc(S(=O)(=O)N3CCCC3)cc2)c(C)c1 was read as CSC inhib -11.2, Beta apoptosis 2.7, PAX8 reporter 27.4, Shn3 inh set2 22.7, Mdm2-MdmX inh 19.5, Gli-Sufu block 97.7*, Gli-Sufu confirm 20.4, SufuKO cytotox 25.5* and Wnt3a counter -23.5.
`CN1CCc2c(sc3c2c(=O)n(-c2ccccc2)c2nnc(SCc4ccc(Cl)cc4)n32)C1` gave CSC inhib -55.2, Beta apoptosis 1.5, Shn3 inh set2 10.0, Mdm2-MdmX inh 28.7, Gli-Sufu block 51.3, Gli-Sufu confirm 24.6, SufuKO cytotox 15.2 and Wnt3a counter -23.6.
For CNC[C@@H]1OCCCC[C@H](C)Oc2ccc(NS(=O)(=O)c3ccc(F)cc3)cc2C(=O)N([C@H](C)CO)C[C@@H]1C the results were PAX8 reporter 1.0.
`COc1ccccc1C(=O)NC(=S)/C=C1/N(C)c2ccccc2C1(C)C` gave CSC inhib 5.8, Beta apoptosis 66.4, PAX8 reporter 28.0, Shn3 inh set2 78.2, Mdm2-MdmX inh 23.9, Gli-Sufu block 77.9*, Gli-Sufu confirm 33.6, SufuKO cytotox 26.3* and Wnt3a counter -8.7.
For COc1ccc(NC(=O)N(C)C[C@@H]2Oc3ccc(NS(=O)(=O)c4cn(C)cn4)cc3CC(=O)N([C@@H](C)CO)C[C@@H]2C)cc1 the results were PAX8 reporter 1.4.
For Cc1cc(C(=O)NCc2ccccc2)no1 the results were CSC inhib 2.8, Beta apoptosis -2.6, Shn3 inh set2 -13.5, Mdm2-MdmX inh -1.2, Gli-Sufu block 88.9*, Gli-Sufu confirm 22.7, SufuKO cytotox 19.1 and Wnt3a counter -9.3.
For COc1ccc(-n2nc(C(=O)NCC(=O)NCCC3=CCCCC3)c3ccccc3c2=O)c(OC)c1 the results were CSC inhib -3.8, Beta apoptosis -6.1, PAX8 reporter 0.6, Shn3 inh set2 10.5, Mdm2-MdmX inh -3.8, Gli-Sufu block 56.2*, Gli-Sufu confirm 19.6, SufuKO cytotox 7.9 and Wnt3a counter -56.6.
Screening COc1ccc(C2=[N+](C)CCn3cccc32)c(OC)c1 returned CSC inhib -12.2, Beta apoptosis 32.7, PAX8 reporter 7.9, Shn3 inh set2 15.7, Mdm2-MdmX inh -11.4, Gli-Sufu block 70.5*, Gli-Sufu confirm 47.4*, SufuKO cytotox 21.2 and Wnt3a counter 13.0.
Screening N#Cc1ccc(OCC(=O)Nc2ccccc2NS(=O)(=O)c2cccs2)cc1 returned CSC inhib -4.9, Beta apoptosis -3.0, PAX8 reporter -12.6, Shn3 inh set2 -0.4, Mdm2-MdmX inh -0.2, Gli-Sufu block 52.7, Gli-Sufu confirm 16.5, SufuKO cytotox 5.9 and Wnt3a counter -43.8.
Screening CCSc1nc(N)c(C#N)c(-c2ccco2)c1C#N returned CSC inhib -7.7, Beta apoptosis -2.6, Shn3 inh set2 -17.4, Mdm2-MdmX inh 10.5, Gli-Sufu block 89.4*, Gli-Sufu confirm 30.0, SufuKO cytotox 0.9 and Wnt3a counter -3.9.

Assay outcomes: PubChem BioAssay, several laboratories
